Compound activity as filed in PubChem.
Rows were chosen to be rich in hits. Some 4.2% of all compounds tested hit in one or more screens of this group.
GDH-TPI inh = inhibits GDH-TPI coupling enzymes, artifact for Mtb FBA screen | GDH-TPI coupled enzyme counterscreen, NADH absorbance | inhibition, % at 4.8 µM | 360,000 tested, 1.2% active; in the data active = inhibition above about 30%;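 also: 0% = DMSO wells and 100% = wells lacking the enzyme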
BJeLR viability = BJeLR cell viability loss; BJeLR (HRASV12) viability, CellTiter-Glo ATP luminescence, 48 h; inhibition, % (test concentration not listed); 300,000 tested, 0.17% active; in the data active = inhibition above about 50%
PrPC TRFRET = cell surface PrPC inhibition, primary TR-FRET screen; TR-FRET read-out; P04156; inhibition, % at 13.8 µM; 370,000 tested, 0.43% active; in the data active = inhibition above about 24%; also: 0% = median of the test wells and 100% = reference compound wells
Mtb FBA inh = inhibitors of M. tuberculosis fructose-bisphosphate aldolase; 360,000 tested, 2.3% active; purified M. tuberculosis FBA, fluorescence read-out; P9WQA3; inhibition, % at 1 µM; in the data active = inhibition above about 27%;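 also: 0% = vehicle and 100% = reference inhibitor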
RecA intein inh = Mtb RecA intein splicing inhibition; inhibition, % (no concentration beside the values); P9WHJ3; cell-free RecA intein splicing, fluorescence; 290,000 tested, 0.75% active; in the data active = inhibition above about 30%;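 also: 0% = vehicle wells and 100% = reference inhibitor control wells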
PrPC confirm = confirmation of inhibitors of cell surface human prion protein | shares compounds with PrPC TRFRET | cell surface PrPC level, TR-FRET | inhibition, % at 13.8 µM | 1,500 tested, 65% active | AID 743200; in the data active = inhibition above about 25%
LD9 cytotox = counter-screen for PrPc inhibitors: cytotoxicity in LD9 cells. shares compounds with PrPC TRFRET. luminescence viability. inhibition, % at 13.8 µM. 1,500 tested, 29% active; in the data active = inhibition above about 9.5%
An asterisk follows results filed as active; · = no result given.

SMILES | GDH-TPI inh | BJeLR viability | PrPC TRFRET | Mtb FBA inh | RecA intein inh | PrPC confirm | LD9 cytotox
CNNC(=S)Nc1cccc(C(F)(F)F)c1 | -1 | 0 | 62* | 2 | · | -1 | -6
NS(=O)(=O)c1c(Sc2ccccc2C(=O)O)ccc2ccccc12 | 13 | -4 | 34* | 2 | -2 | 53* | -5
Cc1cc(N2CCN(C)CC2)nc2ccc(NC(=O)CCC(=O)NCCC3=CCCCC3)cc12 | 1 | · | 38* | 6 | · | -1 | 3
Cc1ccc(-c2csc(NC(=O)c3cccc(C)c3)c2C(=O)O)cc1 | 6 | -2 | 36* | 7 | 4 | 50* | -6
CCOC(=O)CC[C@@]1(C(=O)OCC)C[C@@H](CC(=O)NCc2cccs2)C(=O)N2CCCC=C21 | · | · | -9 | · | · | · | ·
Cc1nn(C)cc1CN(C)C(=O)c1cc(-c2ccccc2)nc2ccc(Br)cc12 | 3 | -1 | 68* | -1 | -3 | 81* | 6
COc1ccc2[nH]c(C(=O)N/N=C/c3ccc(O)cc3O)cc2c1 | 31* | 38 | 32* | 18 | -11 | 40* | 19*
Cc1c(C(=O)NCc2cccnc2)sc2nc(-c3ccccc3)cn12 | 5 | -14 | 28* | -3 | 4 | 12 | -6
CC1CC(N(C(=O)c2ccco2)c2ccccc2)c2ccccc2N1C(=O)c1ccco1 (stereo unspecified) | -4 | -5 | -2 | -1 | · | · | ·
COc1ccc(C2NC(=O)c3ccccc3N2)cc1COc1ccc(NC(C)=O)cc1 (stereo unspecified) | · | · | -3 | · | · | · | ·
COc1cc(-c2nc3ccc(C)cn3c2NCc2ccccc2)ccc1SC1CCCCC1 | 12 | 1 | 25* | 39* | 0 | 14 | 11*
COc1ccc(N2CCN(c3ccc(NC(=O)c4ccc5c(c4)OCO5)cc3C#N)CC2)cc1 | -4 | -7 | · | 2 | 1 | · | ·
CCCn1c(=NC(=O)c2c(-c3c(F)cccc3Cl)noc2C)c(C(=O)OCC)cc2c(=O)n3ccccc3nc21 | · | -6 | · | · | -3 | · | ·
C=CCn1c(SCc2c(Cl)cccc2Cl)nnc1-c1cccc(C)c1 | · | · | 3 | · | · | · | ·
CC(=O)N=c1sc2nc3ccccc3nc2n1N(C(C)=O)C(C)=O | 30 | -6 | 28* | 5 | -2 | 37* | 3
COc1cc(NC(=O)C2CCCN(S(=O)(=O)c3ccc4c(c3)CCCN4C(C)=O)C2)cc(OC)c1 (stereo unspecified) | 9 | -3 | 41* | -2 | 0 | 28* | -1
CC(=O)N1c2ccc(S(=O)(=O)N3CCCC(C(=O)Nc4cc(C)cc(C)c4)C3)cc2CC1C (stereo unspecified) | 6 | 7 | 35* | 5 | 3 | 58* | -5
CCN=C1S/C(=C/c2cc(C)n(-c3ccc(Cl)cc3F)c2C)C(=O)N1CC | · | · | 7 | · | · | · | ·
COc1ccc(C(CC(=O)O)NC(=O)c2sc3ccccc3c2Cl)cc1 (stereo unspecified) | 8 | 1 | 34* | -2 | -1 | 38* | -4
Cc1cc2cc(CNC(=O)c3ccc(S(=O)(=O)N(C)C)cc3)ccc2n1C | 21 | -9 | 54* | 4 | 2 | 36* | -4
CC(=O)Nc1ccc2[nH]c(C)c(CC=C(Cl)Cl)c(=O)c2c1 | 6 | -3 | 37* | 14 | 0 | 54* | -3
CC[C@H](CCCCCCCn1ccc2ccccc21)CCC(=O)N(c1ccccc1)c1ccccc1 | · | · | -6 | · | · | · | ·
CC/C=C/CC(=O)N[C@@H](c1ccccc1)[C@@H](O)C(=O)O[C@H]1C[C@@]2(O)[C@@H](OC(=O)c3ccccc3)C3[C@](C)(C(=O)[C@H](OC(C)=O)C(=C1C)C2(C)C)[C@@H](O)C[C@H]1OC[C@@]31OC(C)=O (stereo partly specified) | -10 | 30 | 26* | 0 | · | 23 | -2
CCC(=O)N1CCN(c2ccc(NC(=O)c3ccc([N+](=O)[O-])o3)cc2Cl)CC1 | 9 | 11 | 38* | 2 | -1 | 21 | 97*
CCCNC(=O)CSc1nc(COc2ccccc2)nc2ccccc12 | 1 | -3 | 29* | -2 | 8 | 41* | -3
SMILES | GDH-TPI inh | BJeLR viability | PrPC TRFRET | Mtb FBA inh | RecA intein inh | PrPC confirm | LD9 cytotox
C[C@H](CO)N1C[C@H](C)[C@@H](CN(C)C(=O)Nc2ccccc2)OCc2cn(nn2)CCCC1=O | · | · | -6 | · | · | · | ·
Cc1cc(=O)oc2ccc(OCC(=O)NCc3ccco3)cc12 | 5 | 5 | 7 | 7 | -2 | · | ·
Cc1cc(N2CCN(C(=O)Oc3ccc(-c4ccccc4)cc3)CC2)c2ccccc2n1 | · | · | -7 | · | · | · | ·
Cc1ccccc1NC(=O)Nc1ccc(C(F)(F)F)cc1 | -2 | 0 | 30* | 4 | 2 | 17 | 9
COc1ccc(-c2[nH]nc3c2C(c2ccc(OC(=O)N4CCOCC4)cc2)C(C#N)=C(N)O3)cc1 (stereo unspecified) | · | · | 4 | · | · | · | ·
O=C(OCc1cn(Cc2ccccc2F)nn1)N1CCOCC1 | · | · | -4 | · | · | · | ·
O=c1[nH]c(=O)n(Cc2ccco2)c2c1C(C(F)(F)F)(C(F)(F)F)N=C(Cc1ccccc1)N2 | 3 | 5 | 56* | -2 | -2 | 47* | 8
